Measured values as given in the supplement of paper PMC8975748.
Counter-ions that a name gives are not always drawn. ± gives the standard deviation of the averaged measurements.

How the values were obtained:
[1] = system: Saccharomyces cerevisiae BY4741 SeMeCo community; test: mean cell size (pixel area) (pixels); higher = larger cells; details: 10 µM; 24 h; SM minimal medium
Procedure, shortened: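 A Saccharomyces cerevisiae BY4741 community carrying four plasmids, each with a fluorescent marker and each complementing one auxotrophy, was exposed for 24 h to drug at a final 10 µM in SM medium in acoustically predosed 384-well plates. The overnight preculture (OD600 = 1.0) was diluted to OD600 = 0.3 before 70 µl was added per well. Cells were then fixed with paraformaldehyde, imaged by automated confocal microscopy and analysed in Harmony to derive mean cell pixel area per well, averaged over 3 replicates. Same SeMeCo high-content imaging drug screen: Selleck FDA-approved drugs at 10 µM, 24 h in SM medium, 384-well plates, 3 replicates.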

[2] = system: Saccharomyces cerevisiae BY4741 SeMeCo community; test: z-score of prototroph abundance vs DMSO median; higher = larger share of this subpopulation than in DMSO controls; details: 10 µM; 24 h; SM minimal medium; subpopulation (auxotrophy): Prototroph
Procedure, shortened: (§1)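 Cells of a Saccharomyces cerevisiae BY4741 community, carrying four plasmids that each restored one auxotrophy and encoded a distinct fluorescent protein, were pre-grown overnight to OD600 1.0 and diluted to 0.3. A 70 µl volume was added to 384-well plates acoustically predosed with library drugs (10 µM final) and grown 24 h in minimal SM medium. After paraformaldehyde fixation, automated confocal microscopy was used, with single-auxotroph fluorescent strains for thresholds and autofluorescence correction. The abundance of each subpopulation was scored as a z-score against the vehicle-well median.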

[3] = system: Saccharomyces cerevisiae BY4741 SeMeCo community; test: z-score of subpopulation abundance vs DMSO median, subpopulation auxotrophic for M; higher = larger share of this subpopulation than in DMSO controls; details: 10 µM; 24 h; SM minimal medium; subpopulation (auxotrophy): M
Procedure, shortened: as §1

[4] = system: Saccharomyces cerevisiae BY4741 SeMeCo community; test: z-score of subpopulation abundance vs DMSO median, subpopulation auxotrophic for L; higher = larger share of this subpopulation than in DMSO controls; details: 10 µM; 24 h; SM minimal medium; subpopulation (auxotrophy): L
Procedure, shortened: as §1

[5] = system: Saccharomyces cerevisiae BY4741 SeMeCo community; test: z-score of subpopulation abundance vs DMSO median, subpopulation auxotrophic for U; higher = larger share of this subpopulation than in DMSO controls; details: 10 µM; 24 h; SM minimal medium; subpopulation (auxotrophy): U
Procedure, shortened: as §1

[6] = system: Saccharomyces cerevisiae BY4741 SeMeCo community; test: z-score of subpopulation abundance vs DMSO median, subpopulation auxotrophic for H; higher = larger share of this subpopulation than in DMSO controls; details: 10 µM; 24 h; SM minimal medium; subpopulation (auxotrophy): H
Procedure, shortened: as §1

[7] = system: Saccharomyces cerevisiae BY4741 SeMeCo community; test: z-score of subpopulation abundance vs DMSO median, subpopulation auxotrophic for LU; higher = larger share of this subpopulation than in DMSO controls; details: 10 µM; 24 h; SM minimal medium; subpopulation (auxotrophy): LU
Procedure, shortened: as §1

[8] = system: Saccharomyces cerevisiae BY4741 SeMeCo community; test: z-score of subpopulation abundance vs DMSO median, subpopulation auxotrophic for LM; higher = larger share of this subpopulation than in DMSO controls; details: 10 µM; 24 h; SM minimal medium; subpopulation (auxotrophy): LM
Procedure, shortened: as §1

[9] = system: Saccharomyces cerevisiae BY4741 SeMeCo community; test: z-score of subpopulation abundance vs DMSO median, subpopulation auxotrophic for HM; higher = larger share of this subpopulation than in DMSO controls; details: 10 µM; 24 h; SM minimal medium; subpopulation (auxotrophy): HM
Procedure, shortened: as §1

[10] = system: Saccharomyces cerevisiae BY4741 SeMeCo community; test: z-score of subpopulation abundance vs DMSO median, subpopulation auxotrophic for HU; higher = larger share of this subpopulation than in DMSO controls; details: 10 µM; 24 h; SM minimal medium; subpopulation (auxotrophy): HU
Procedure, shortened: as §1

[11] = system: Saccharomyces cerevisiae BY4741 SeMeCo community; test: z-score of subpopulation abundance vs DMSO median, subpopulation auxotrophic for UM; higher = larger share of this subpopulation than in DMSO controls; details: 10 µM; 24 h; SM minimal medium; subpopulation (auxotrophy): UM
Procedure, shortened: as §1

[12] = system: Saccharomyces cerevisiae BY4741 SeMeCo community; test: z-score of subpopulation abundance vs DMSO median, subpopulation auxotrophic for HUM; higher = larger share of this subpopulation than in DMSO controls; details: 10 µM; 24 h; SM minimal medium; subpopulation (auxotrophy): HUM
Procedure, shortened: as §1

[13] = system: Saccharomyces cerevisiae BY4741 SeMeCo community; test: z-score of subpopulation abundance vs DMSO median, subpopulation auxotrophic for LUM; higher = larger share of this subpopulation than in DMSO controls; details: 10 µM; 24 h; SM minimal medium; subpopulation (auxotrophy): LUM
Procedure, shortened: as §1

[14] = system: Saccharomyces cerevisiae BY4741 SeMeCo community; test: z-score of subpopulation abundance vs DMSO median, subpopulation auxotrophic for HLUM; higher = larger share of this subpopulation than in DMSO controls; details: 10 µM; 24 h; SM minimal medium; subpopulation (auxotrophy): HLUM
Procedure, shortened: as §1

[15] = system: Saccharomyces cerevisiae BY4741 SeMeCo community; test: z-score of subpopulation abundance vs DMSO median, subpopulation auxotrophic for HL; higher = larger share of this subpopulation than in DMSO controls; details: 10 µM; 24 h; SM minimal medium; subpopulation (auxotrophy): HL
Procedure, shortened: as §1

[16] = system: Saccharomyces cerevisiae BY4741 SeMeCo community; test: z-score of subpopulation abundance vs DMSO median, subpopulation auxotrophic for HLM; higher = larger share of this subpopulation than in DMSO controls; details: 10 µM; 24 h; SM minimal medium; subpopulation (auxotrophy): HLM
Procedure, shortened: as §1

CN(C)C[C@@H]1CCn2cc(c3ccccc32)C2=C(C(=O)NC2=O)c2cn(c3ccccc23)CCO1
mean cell size [1]: 12.64 ± 0.084
z-score of prototroph abundance [2]: -0.66
z-score of subpopulation abundance [3]: -0.34
z-score of subpopulation abundance [4]: 1.34
z-score of subpopulation abundance [5]: 0.49
z-score of subpopulation abundance [6]: 1.52
z-score of subpopulation abundance [7]: 1.13
z-score of subpopulation abundance [8]: 0.82
z-score of subpopulation abundance [9]: 0.28
z-score of subpopulation abundance [10]: -0.03
z-score of subpopulation abundance [11]: -0.29
z-score of subpopulation abundance [12]: -0.43
z-score of subpopulation abundance [13]: 0.63
z-score of subpopulation abundance [14]: 0.34

CCCCN1CCCC[C@H]1C(=O)Nc1c(C)cccc1C [Levobupivacaine HCl]
mean cell size [1]: 12.4 ± 0.15
z-score of prototroph abundance [2]: 0.73
z-score of subpopulation abundance [3]: -1.02
z-score of subpopulation abundance [4]: 0.42
z-score of subpopulation abundance [5]: -0.04
z-score of subpopulation abundance [6]: -0.68
z-score of subpopulation abundance [7]: -0.09
z-score of subpopulation abundance [8]: -0.55
z-score of subpopulation abundance [9]: -1.34
z-score of subpopulation abundance [10]: 0.14
z-score of subpopulation abundance [15]: -0.46
z-score of subpopulation abundance [12]: -0.73
z-score of subpopulation abundance [13]: -0.33
z-score of subpopulation abundance [14]: -0.43

CS(=O)(=O)Nc1ccc([N+](=O)[O-])cc1Oc1ccccc1 [Nimesulide]
mean cell size [1]: 12.5 ± 0.22
z-score of prototroph abundance [2]: 0.12
z-score of subpopulation abundance [3]: -0.1
z-score of subpopulation abundance [4]: 0.65
z-score of subpopulation abundance [5]: -0.45
z-score of subpopulation abundance [6]: -0.25
z-score of subpopulation abundance [7]: 0.49
z-score of subpopulation abundance [9]: 0.64
z-score of subpopulation abundance [11]: -0.24
z-score of subpopulation abundance [15]: 0.8
z-score of subpopulation abundance [16]: -0.08
z-score of subpopulation abundance [12]: 0.28

CC1(C)S[C@@H]2[C@H](NC(=O)Cc3ccccc3)C(=O)N2[C@H]1C(=O)O [Penicillin G Sodium]
mean cell size [1]: 12.6 ± 0.34
z-score of subpopulation abundance [3]: -0.8
z-score of subpopulation abundance [4]: -0.1
z-score of subpopulation abundance [5]: 0.06
z-score of subpopulation abundance [6]: -0.3
z-score of subpopulation abundance [7]: 0.16
z-score of subpopulation abundance [9]: -1.14
z-score of subpopulation abundance [10]: -0.78
z-score of subpopulation abundance [11]: -0.23
z-score of subpopulation abundance [16]: -0.09
z-score of subpopulation abundance [12]: -0.66
z-score of subpopulation abundance [13]: -0.52
z-score of subpopulation abundance [14]: 1.41

CO[C@H]1C[C@@H]2CC[C@@H](C)[C@@](O)(O2)C(=O)C(=O)N2CCCC[C@H]2C(=O)O[C@H]([C@H](C)C[C@@H]2CC[C@@H](OCCO)[C@H](OC)C2)CC(=O)[C@H](C)/C=C(\C)[C@@H](O)[C@@H](OC)C(=O)[C@H](C)C[C@H](C)/C=C/C=C/C=C/1C [Everolimus (RAD001)]
mean cell size [1]: 14.17 ± 0.11
z-score of prototroph abundance [2]: -18.1
z-score of subpopulation abundance [3]: -1.38
z-score of subpopulation abundance [4]: -0.87
z-score of subpopulation abundance [5]: 2.5
z-score of subpopulation abundance [6]: 15.9
z-score of subpopulation abundance [7]: 2.59
z-score of subpopulation abundance [8]: 4.3
z-score of subpopulation abundance [10]: 27.1
z-score of subpopulation abundance [11]: 12.8
z-score of subpopulation abundance [16]: 19
z-score of subpopulation abundance [12]: 32.4
z-score of subpopulation abundance [13]: 12.4
z-score of subpopulation abundance [14]: 24

C[C@H](NCc1ccc(OCc2cccc(F)c2)cc1)C(N)=O [Safinamide Mesylate]
mean cell size [1]: 12.4 ± 0.16
z-score of prototroph abundance [2]: -0.78
z-score of subpopulation abundance [3]: 0.58
z-score of subpopulation abundance [4]: 0.79
z-score of subpopulation abundance [5]: -0.34
z-score of subpopulation abundance [6]: 0.45
z-score of subpopulation abundance [7]: 0.54
z-score of subpopulation abundance [8]: 0.94
z-score of subpopulation abundance [11]: 0.17
z-score of subpopulation abundance [15]: 0.64
z-score of subpopulation abundance [16]: 0.54
z-score of subpopulation abundance [12]: 0.75
z-score of subpopulation abundance [13]: 0.24

COc1ccc(C(=O)NCc2ccc(OCCN(C)C)cc2)cc1OC [Itopride hydrochloride]
mean cell size [1]: 12.4 ± 0.13
z-score of prototroph abundance [2]: -0.3
z-score of subpopulation abundance [3]: 0.65
z-score of subpopulation abundance [4]: 0
z-score of subpopulation abundance [5]: -0.45
z-score of subpopulation abundance [6]: -0.37
z-score of subpopulation abundance [7]: 0.56
z-score of subpopulation abundance [8]: 0.86
z-score of subpopulation abundance [10]: 0.11
z-score of subpopulation abundance [11]: 0.38
z-score of subpopulation abundance [15]: -0.33
z-score of subpopulation abundance [16]: 0.04
z-score of subpopulation abundance [12]: 0.81
z-score of subpopulation abundance [13]: 0.15
z-score of subpopulation abundance [14]: -0.16

CC#C[C@]1(O)CC[C@H]2[C@@H]3CCC4=CC(=O)CCC4=C3[C@@H](c3ccc(N(C)C)cc3)C[C@@]21C [Mifepristone]
mean cell size [1]: 12.3 ± 0.19
z-score of prototroph abundance [2]: -1.1
z-score of subpopulation abundance [3]: 0.43
z-score of subpopulation abundance [4]: 1.02
z-score of subpopulation abundance [6]: 1.2
z-score of subpopulation abundance [7]: 0.63
z-score of subpopulation abundance [8]: 0.79
z-score of subpopulation abundance [9]: 1.66
z-score of subpopulation abundance [11]: 0.64
z-score of subpopulation abundance [16]: 0.44
z-score of subpopulation abundance [13]: 0.67
z-score of subpopulation abundance [14]: -0.67
